Assay outcomes from PubChem BioAssay.
The list is not random: actives were taken first. Their share in the collection is about 4.8%.
ATXN viability: viability counter-screen for ATXN expression inhibitors; S2 cells (HEK-293 line with an ATXN2-luciferase reporter) viability, CellTiter-Fluor protease fluorescence, 24 h; Potency, µM (doses to about 56.7 µM), hits mostly cytotoxic; 400,000 tested, 0.49% active; note: potency is the fitted concentration of half-maximal effect; nearly all actives have a fitted effect of over 40% in size
TGFb SMAD3 inh: blocks TGF-b signaling; 410,000 tested, 1.2% active; HepG2 CAGA-GFP TGF-b/SMAD3 reporter, GFP fluorescence, 18 h; TGF-beta stimulated, 500 pg/mL final; Potency, µM (top dose mostly 46.1 µM), without a hit: top-dose activity, negative = inhibition, hits mostly inhibitors; note: potency is the fitted concentration of half-maximal effect; % is set by controls: 0 for no effect and ±100 for the full control effect; nearly all actives have a fitted effect of over 65% in size
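TGF-beta reporter screen: HEPG2 CAGA-GFP, 1% FBS, 500 pg/mL TGF-beta final, 18 h; per-cell GFP summed per well; curves fitted and categorized by class.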
D3 ag: agonists of human D3 dopamine receptor. P35462. D3R DiscoveRx beta-arrestin cells, luminescence, 90 min. max activation, %. 410,000 tested, 0.58% active. AID 652048; in the data active = max activation above about 30%; note: 0% is about no effect
Target sequence (P35462 whole entry, looked up): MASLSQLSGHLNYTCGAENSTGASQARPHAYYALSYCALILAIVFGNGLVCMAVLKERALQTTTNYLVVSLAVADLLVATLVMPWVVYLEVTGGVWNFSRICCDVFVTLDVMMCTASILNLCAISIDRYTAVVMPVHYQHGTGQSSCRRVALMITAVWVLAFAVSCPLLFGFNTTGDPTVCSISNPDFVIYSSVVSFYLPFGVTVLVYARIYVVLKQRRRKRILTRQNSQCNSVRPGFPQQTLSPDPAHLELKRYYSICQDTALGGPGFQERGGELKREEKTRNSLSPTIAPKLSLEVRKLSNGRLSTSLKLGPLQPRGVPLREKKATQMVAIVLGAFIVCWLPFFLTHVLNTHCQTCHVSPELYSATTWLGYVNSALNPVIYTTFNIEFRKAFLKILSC
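Agonist mode: compounds and dopamine controls were applied to plated cells for 90 min at 37 degrees C after an overnight attachment at 1500 cells/well. Luminescent read-out followed 30 - 60 minutes at room temperature with DiscoveRx detection reagent.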
HepG2 tox: kills HepG2 cells in TGF-b inhibitor counter-screen. HepG2 CAGA-GFP viability, ATP luminescence, 18 h. Potency, µM (series often up to 46.1 µM), for inactives: at the highest dose activity change, negative = cytotoxicity, usual class: cytotoxic. AID 588856. 410,000 tested, 0.76% active; note: potency is the fitted concentration of half-maximal effect
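HepG2 CAGA-GFP cells (1000/well, DMEM with 1% FBS) received compound, then TGF-beta at 500 pg/mL final, and were incubated 18 hours at 37 degrees C. Viability was read by CellTiter-Glo luminescence. Media-only wells were set as complete cell-killing and DMSO as no toxicity.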
DRD3 antagonist: D3 dopamine receptor (human) antagonism; P35462; D3R cells, DiscoveRx beta-arrestin luminescence, antagonist mode; stronger effect = lower value; max response, negative = inhibition, %; 360,000 tested, 2.5% active; in the data active = max response below about -50%; inconclusive = no clear call, values can overlap the other calls; note: % is set by controls: 0 for no effect and ±100 for the full control effect
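Cells plated overnight at 1500 cells/well, then exposed to library compounds with dopamine controls for 90 minutes at 37 degrees C. DiscoveRx reagent added for 30–60 minutes at room temperature; luminescence read, quantitative HTS format.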
ATXN2 expr inh: ATXN2 expression inhibition | Potency, µM (highest dose often 57 µM), without a hit: at the top dose activity change, negative = inhibition, actives largely listed as inhibitors | 360,000 tested, 0.72% active | HEK-293 ATXN2-luciferase reporter, luminescence, 24 h | AID 1745845; note: potency is the fitted concentration of half-maximal effect; % is set by controls: 0 for no effect and ±100 for the full control effect; nearly all actives have a fitted effect of over 55% in size
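qHTS (up to 57 uM final) was run with 24 h compound exposure of reporter cells at 37 °C. Each well was multiplexed: SteadyGlo luminescence measured ATXN2-luciferase expression after a fluorogenic Gly-Phe-AFC viability readout (25 uM final).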
* hit, by the source's call; i = inactive; ? = inconclusive; / = no result given; [ ] = another dose, or the depositor's remark. Unless noted, calls come from the whole dose curve; as a rule, active = well fitted curve in the direction sought with a large enough effect; inconclusive = small, poorly fitted or top-dose-only effect, or another doubt; inactive = no such curve, though single readings can be large; an effect the other way counts as inactive or inconclusive.

SMILES	ATXN viability	TGFb SMAD3 inh	D3 ag	HepG2 tox	DRD3 antagonist	ATXN2 expr inh
CC(C)N1C[C@@H](Sc2ccccn2)C[C@H]1C(=O)Nc1ccc2c(c1)Nc1ccccc1CC2	i	/	/	/	/	/
Cc1ccc(C23CC4CC(CC(C(=O)N5CCN(C)CC5)(C4)C2)C3)cc1	?	4%	-20	-52%	-55*	/
C=Cc1c(C)c2cc3nc(cc4[nH]c(cc5nc(cc1[nH]2)C(C)=C5CCC(=O)OC)c(CCC(=O)O)c4C)[C@@]1(C)C3=CC=C(C(=O)OC)[C@H]1C(=O)OC	?	/	8	/	/	/
CCN(Cc1ccccc1)C(=O)Cn1c(=O)n(-c2ccccc2)c(=O)c2c1c1cc(C)ccc1n2C	?	-1%	-15	6%	/	6%
Cc1ccc(C(NC(=O)C2CCN(Cc3ccc(Oc4ccccc4)cc3)CC2)c2ccccn2)cc1 (configuration not stated)	?	?	-12	11µM*	-83*	?
CCc1nnc(NC(=O)CN2CCN(Cc3cccc(Cl)c3)CC2)s1	i	-18%	-15	-21%	-52*	3%
CCOc1ccc([C@@H]2CC=C(C(=O)O)[C@H](c3ccc(Cl)cc3)N2S(=O)(=O)c2ccc(C)cc2)cc1	i	-22%	-30	-6%	-73*	7%
Cc1c(C(=O)Nc2ccc(F)cc2)oc2ccc(S(=O)(=O)N3CCC4(CC3)OCCO4)cc12	i	-8%	65*	2%	29	-32%
COc1cc2c(cc1OC)[C@@H]1Cc3cc4c(cc3[C@H](C2)N1C)OCO4	i	9%	2	-14%	16	0%
Fc1ccccc1C1c2cccn2CCN1C(=S)Nc1ccc(Br)cc1 (configuration not stated)	i	22µM*	-21	-5%	-64*	?
COc1cccc(CNc2nc3cc(-c4ccccc4)sc3c(=O)n2C)c1OC	?	?	-5	10µM*	14	?
Cc1ccc(S(=O)(=O)NC(=O)COc2cc(C)ccc2C(C)C)cc1	i	0%	-7	0%	-55*	-9%
O=C(COc1ccc(Cl)cc1Cl)N/N=C/c1ccc[nH]1	i	-2%	-2	-30%	-1	/
CSCC[C@H](NC(=O)[C@H](Cc1ccc(OS(=O)(=O)O)cc1)NC(=O)[C@@H](N)CC(=O)O)C(=O)NCC(=O)N[C@@H](Cc1c[nH]c2ccccc12)C(=O)N[C@@H](CCSC)C(=O)N[C@@H](CC(=O)O)C(=O)N[C@@H](Cc1ccccc1)C(N)=O	i	/	1	/	/	/
Cc1ccc(NC(=O)c2cc(CN3CCOCC3)on2)cc1Cl	i	-5%	-2	-32%	/	17%
COCCNC(=O)c1ccc(CN2CCc3ccccc3C2)cc1	i	-10%	-15	17%	?	-19%[11.3 µM]
COc1ccc2cc(CNCc3ccccc3Cl)c(N3CCCC(CO)C3)nc2c1 (configuration not stated)	i	/	/	/	/	/
CSc1nnc(CCNC(=O)c2ccc(-c3cccc(F)c3)cc2)n1-c1ccc(F)cc1	i	/	/	/	/	/
COC(=O)C1=CN(c2cccc(C)c2)C=C(C(=O)OC)C1c1cc(OC)c(O)c([N+](=O)[O-])c1	i	-14%	-5	-13%	-84*	6%
CN(CCO)c1cc(NCCCN2CCC(Cc3ccccc3)CC2)c2nonc2c1[N+](=O)[O-]	?	0%	-12	2%	-75*	?
Cc1nc(-c2ccc(F)cc2)sc1CCNC(=O)c1ccco1	i	?	-9	-54%	/	8%
COc1ccc(OCC(=O)Nc2cc(-c3nn(C)c(=O)c4ccccc34)ccc2OC)cc1	?	-11%	4	-21%	-62*	?
COC(=O)c1ccc(/C=N/NS(=O)(=O)c2cc(C)ccc2C)cc1	?	-3%	-49	-17%	-82*	8%
O=[N+]([O-])c1c(NCCCO)cc(Sc2ccc(Cl)cc2)c2nonc12	32µM*	5%	-65	-22%	-113*	?
CN1CCN(c2nc3ccccc3nc2C(C#N)S(=O)(=O)c2ccccc2)CC1 (configuration not stated)	i	7.9µM*	-11	-42%	1	/
